PubChem BioAssay (NCI)
Compounds without any hit were thinned out: in the full panel of roughly 79,000, 15% have a hit. Unmarked numbers belong to inactive results. No stated cut-off is given here; in the data, active means growth inhibition above about 70%; inactive means the rest.

Assay: NCI Yeast Anticancer Drug Screen. Data for the bub3 strain (AID 167)
Conditions: S. cerevisiae bub3 mutant strain, at 50.0 µM, stronger effect = higher value
Outline: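 Compounds were applied to a genetically altered yeast strain carrying a cell-cycle control defect. Growth inhibition was scored against vehicle-treated controls.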

Row | SMILES | growth inhibition
1 | CC=C(c1ccccc1)c1ccccc1 | -3.3%
2 | CC(=O)c1ccc2c(c1)-c1ccc(C(C)=O)cc1-2 | -10.8%
3 | N#Cc1n[nH]n(C2CCCCC2)c1=O | -20.1%
4 | CCC(C1=CCCCC1)c1nc2c([nH]1)c(=O)n(C)c(=O)n2C (configuration not stated) | 17.6%
5 | CCCCNS(=O)(=O)c1ccccc1 | 1.6%
6 | CSc1ccc(NC(=O)NNP(=S)(Oc2ccc(C(C)(C)C)cc2)Oc2ccc(C(C)(C)C)cc2)cc1 | -5.75%
7 | CC(C(=O)O)C1(O)CCCCC1 (configuration not stated) | 13.7%
8 | CC(C)(N)COC(=O)c1ccc([N+](=O)[O-])cc1 | 12.2%
9 | C=CCOC(=O)NC(Cc1ccc(O)cc1)C(=O)O (configuration not stated) | -10.8%
10 | C/C(CC(=O)Nc1ccc(C)c(C)c1)=N\NC(N)=O | -22%
11 | O=C(c1ccccc1)C(O)(c1ccccc1)C(c1ccccc1)c1ccccc1 (configuration not stated) | 6.75%
12 | CC(=O)OC1COC(n2cnc3c(N)ncnc32)C(OC(C)=O)C1OC(C)=O (configuration not stated) | 1.2%
13 | O=C(Nc1cccc2ccccc12)c1ccc(Cl)c(Cl)c1 | 63.5%
14 | [O-][n+]1c2ccccc2nn1-c1ccccc1 | -7.2%
15 | COc1ccc(/C=C2/SC(=Nc3ccccc3)N(NC(=O)Cc3ccccc3)C2=O)c(OC)c1 | -1.85%
16 | CCOc1c(Cc2ccccc2)c(=O)n2c3ccccc3n3c(=O)n(C)c(=O)c1c23 | -12.8%
17 | CCCCc1noc(N)c1SCC | -9.2%
